Our source for the binding signal values is PMC7862700, “An all-to-all approach to the identification of sequence-specific readers for epigenetic DNA modifications on cytosine”.

Common to all, as to experiment: DAPPL (digital affinity profiling via proximity ligation, sequencing); 10 mM Tris-HCl pH 7.5, 50 mM NaCl, 1 mM DTT, 4% glycerol, room temperature, 30 min; GST-TFs on glutathione beads, 16-mer random dsDNA library, 0.1% formaldehyde crosslink after washing; high values mean tight binding
What all share (details): protein: recombinant; tags: N-terminal GST; dsDNA, one strand shown

The target in one experiment is T1, FEV (Homo sapiens, UniProt Q99581 1-238).
T1 sequence: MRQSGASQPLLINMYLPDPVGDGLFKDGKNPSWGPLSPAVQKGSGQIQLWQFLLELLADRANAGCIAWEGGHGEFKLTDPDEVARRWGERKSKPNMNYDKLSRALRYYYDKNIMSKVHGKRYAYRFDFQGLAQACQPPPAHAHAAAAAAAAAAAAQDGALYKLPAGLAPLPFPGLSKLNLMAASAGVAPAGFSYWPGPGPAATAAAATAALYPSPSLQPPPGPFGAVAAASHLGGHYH
The method in brief:
(§1)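 Binding signal is given per hexamer as its read frequency for a factor divided by its frequency in the tag-only sample. GST-fused human transcription factors were expressed in yeast, captured on glutathione beads, barcoded with DNA and pooled with that sample, then incubated with 200 nmole of a 16-mer random double-stranded DNA library in Tris/NaCl/DTT/glycerol buffer for 30 min at room temperature. The pools were then washed, crosslinked, proximity-ligated, amplified by PCR and sequenced on an Illumina NextSeq500.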

The next experiment has as its target ETV5 (Homo sapiens, UniProt P41161 1-510). The method in brief:
as §1

In another experiment the target is T2, SPIC (Homo sapiens, UniProt Q8N5J4 1-248).
T2 sequence: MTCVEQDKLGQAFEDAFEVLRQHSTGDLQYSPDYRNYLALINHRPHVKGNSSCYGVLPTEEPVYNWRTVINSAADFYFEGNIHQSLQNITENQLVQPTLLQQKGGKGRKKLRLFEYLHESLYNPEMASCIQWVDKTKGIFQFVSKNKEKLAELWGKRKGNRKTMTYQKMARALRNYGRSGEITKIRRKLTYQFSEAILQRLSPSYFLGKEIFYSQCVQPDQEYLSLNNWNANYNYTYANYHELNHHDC
Summed up: as §1

Another experiment concerns the target ELF4 (Homo sapiens, UniProt Q99607 1-663). Summed up:
as §1

In another experiment the target is T3, ELK4 (Homo sapiens, UniProt P28324-2 1-405).
T3 sequence: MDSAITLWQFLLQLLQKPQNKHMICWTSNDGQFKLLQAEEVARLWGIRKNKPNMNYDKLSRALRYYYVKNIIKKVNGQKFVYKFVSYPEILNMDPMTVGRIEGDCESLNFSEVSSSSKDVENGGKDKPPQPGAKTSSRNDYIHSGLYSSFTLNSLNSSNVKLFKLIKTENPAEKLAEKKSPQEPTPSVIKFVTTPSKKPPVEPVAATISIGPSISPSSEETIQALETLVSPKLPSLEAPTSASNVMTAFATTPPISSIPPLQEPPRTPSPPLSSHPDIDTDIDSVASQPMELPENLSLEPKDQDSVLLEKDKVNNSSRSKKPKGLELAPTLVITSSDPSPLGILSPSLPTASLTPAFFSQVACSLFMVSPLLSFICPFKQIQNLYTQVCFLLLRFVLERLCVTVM
Summed up: as §1

A further experiment concerns the target T4, ETV2 (Homo sapiens, UniProt O00321 1-342).
T4 sequence: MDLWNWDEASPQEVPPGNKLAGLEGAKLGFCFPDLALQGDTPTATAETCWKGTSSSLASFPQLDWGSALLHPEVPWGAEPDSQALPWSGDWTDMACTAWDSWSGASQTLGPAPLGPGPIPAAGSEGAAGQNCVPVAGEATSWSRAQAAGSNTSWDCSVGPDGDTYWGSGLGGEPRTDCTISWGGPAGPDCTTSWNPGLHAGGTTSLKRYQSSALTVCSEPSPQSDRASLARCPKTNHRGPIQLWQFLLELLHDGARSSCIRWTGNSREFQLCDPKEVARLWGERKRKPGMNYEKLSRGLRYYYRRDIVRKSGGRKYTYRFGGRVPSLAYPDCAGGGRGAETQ
Summed up: as §1

In a further experiment the target is T5, ELF3 (Homo sapiens, UniProt P78545 1-371).
T5 sequence: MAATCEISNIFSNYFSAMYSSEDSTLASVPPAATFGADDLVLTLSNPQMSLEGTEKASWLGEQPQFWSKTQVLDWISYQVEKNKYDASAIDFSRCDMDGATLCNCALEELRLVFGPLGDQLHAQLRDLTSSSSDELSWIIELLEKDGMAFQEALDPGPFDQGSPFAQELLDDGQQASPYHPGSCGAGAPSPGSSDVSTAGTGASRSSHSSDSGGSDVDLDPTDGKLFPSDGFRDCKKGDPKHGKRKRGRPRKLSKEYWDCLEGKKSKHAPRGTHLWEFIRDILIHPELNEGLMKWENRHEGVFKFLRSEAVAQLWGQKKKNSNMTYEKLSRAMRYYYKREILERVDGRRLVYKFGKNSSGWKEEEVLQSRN
Summed up:
as §1

The target in a further experiment is ETV1 (Homo sapiens, UniProt P50549 1-477). The method in brief:
as §1

ETV1, sequence (P50549 whole entry): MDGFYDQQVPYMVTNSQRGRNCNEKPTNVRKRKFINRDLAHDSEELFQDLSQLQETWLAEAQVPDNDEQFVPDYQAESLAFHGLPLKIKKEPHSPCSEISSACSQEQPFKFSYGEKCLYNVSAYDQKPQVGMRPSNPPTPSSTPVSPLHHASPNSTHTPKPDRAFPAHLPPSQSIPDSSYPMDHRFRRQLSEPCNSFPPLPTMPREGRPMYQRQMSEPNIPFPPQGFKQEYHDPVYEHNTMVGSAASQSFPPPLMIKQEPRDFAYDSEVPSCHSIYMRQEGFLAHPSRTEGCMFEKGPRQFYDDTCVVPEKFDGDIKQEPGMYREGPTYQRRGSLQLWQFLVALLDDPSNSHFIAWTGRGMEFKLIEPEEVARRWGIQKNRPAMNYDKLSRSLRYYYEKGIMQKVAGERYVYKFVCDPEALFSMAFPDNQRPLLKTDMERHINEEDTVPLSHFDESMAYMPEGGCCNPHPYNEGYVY
ELF4, sequence (Q99607 whole entry): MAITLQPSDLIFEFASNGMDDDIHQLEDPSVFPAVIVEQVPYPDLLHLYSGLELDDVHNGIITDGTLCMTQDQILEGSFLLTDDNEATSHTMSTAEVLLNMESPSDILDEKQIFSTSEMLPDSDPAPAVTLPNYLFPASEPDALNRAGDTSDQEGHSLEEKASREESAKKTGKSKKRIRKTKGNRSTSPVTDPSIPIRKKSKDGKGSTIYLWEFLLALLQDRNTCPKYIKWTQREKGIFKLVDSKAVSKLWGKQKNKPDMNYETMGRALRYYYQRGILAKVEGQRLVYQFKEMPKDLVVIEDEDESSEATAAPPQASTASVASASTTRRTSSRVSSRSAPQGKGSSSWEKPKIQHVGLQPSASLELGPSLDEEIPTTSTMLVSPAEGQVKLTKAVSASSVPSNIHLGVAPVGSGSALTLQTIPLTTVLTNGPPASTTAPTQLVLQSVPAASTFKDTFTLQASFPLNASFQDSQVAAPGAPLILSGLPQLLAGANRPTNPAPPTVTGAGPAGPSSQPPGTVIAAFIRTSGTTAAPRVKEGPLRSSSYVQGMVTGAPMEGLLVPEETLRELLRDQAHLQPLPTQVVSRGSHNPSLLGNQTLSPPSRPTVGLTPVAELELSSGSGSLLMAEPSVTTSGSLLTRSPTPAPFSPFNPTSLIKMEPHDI
ETV5, sequence (P41161 whole entry): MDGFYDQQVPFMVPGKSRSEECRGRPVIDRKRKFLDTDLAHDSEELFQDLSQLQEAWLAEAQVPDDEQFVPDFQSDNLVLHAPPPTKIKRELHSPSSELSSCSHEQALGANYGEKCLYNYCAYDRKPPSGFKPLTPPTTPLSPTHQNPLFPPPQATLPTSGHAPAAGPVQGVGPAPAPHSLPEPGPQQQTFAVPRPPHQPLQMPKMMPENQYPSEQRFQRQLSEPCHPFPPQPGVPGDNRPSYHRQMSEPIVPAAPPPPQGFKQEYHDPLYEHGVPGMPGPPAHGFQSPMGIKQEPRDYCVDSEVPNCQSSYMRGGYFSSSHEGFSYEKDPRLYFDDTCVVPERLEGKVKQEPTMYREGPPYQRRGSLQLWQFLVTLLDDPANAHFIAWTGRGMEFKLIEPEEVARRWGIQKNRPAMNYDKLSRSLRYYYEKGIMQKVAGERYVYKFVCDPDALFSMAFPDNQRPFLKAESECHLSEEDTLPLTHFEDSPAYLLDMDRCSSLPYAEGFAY

As to CGCCCC, the binding signal in the experiment with FEV was 1.21 fold enrichment (6-mer frequency, TF over GST control); with ETV5, 1.23 fold enrichment (6-mer frequency, TF over GST control); with SPIC, 1.24 fold enrichment (6-mer frequency, TF over GST control); with ELF4, 1.28 fold enrichment (6-mer frequency, TF over GST control); in the experiment with ELK4 it was 1.06 fold enrichment (6-mer frequency, TF over GST control); with ETV2, 1.02 fold enrichment (6-mer frequency, TF over GST control). The binding signal with ELF3 is 1.09 fold enrichment (6-mer frequency, TF over GST control); with ETV1, 1.25 fold enrichment (6-mer frequency, TF over GST control).
For CCCAAC, the binding signal with FEV was 1.17 fold enrichment (6-mer frequency, TF over GST control); in the experiment with ETV5, 1.11 fold enrichment (6-mer frequency, TF over GST control); in the experiment with SPIC it was 1.17 fold enrichment (6-mer frequency, TF over GST control); with ELF4, 1.22 fold enrichment (6-mer frequency, TF over GST control); in the experiment with ELK4 it was 1.18 fold enrichment (6-mer frequency, TF over GST control); with ETV2, 1.03 fold enrichment (6-mer frequency, TF over GST control). For the same sequence, the binding signal was 1.17 fold enrichment (6-mer frequency, TF over GST control) with ELF3 and 1.13 fold enrichment (6-mer frequency, TF over GST control) with ETV1.
For the sequence ACCAAC, the binding signal with FEV was 1.19 fold enrichment (6-mer frequency, TF over GST control); with ETV5, 1.22 fold enrichment (6-mer frequency, TF over GST control); in the experiment with SPIC, 1.1 fold enrichment (6-mer frequency, TF over GST control); in the experiment with ELF4, 1.25 fold enrichment (6-mer frequency, TF over GST control); with ELK4, 1.31 fold enrichment (6-mer frequency, TF over GST control); in the experiment with ETV2 it was 1.25 fold enrichment (6-mer frequency, TF over GST control). Also, the binding signal with ELF3 was 1.2 fold enrichment (6-mer frequency, TF over GST control); in the experiment with ETV1, 1.16 fold enrichment (6-mer frequency, TF over GST control).
Regarding TACCGG, the binding signal with FEV is 2.1 fold enrichment (6-mer frequency, TF over GST control); with ETV5 it was 1.68 fold enrichment (6-mer frequency, TF over GST control); with SPIC it was 1.43 fold enrichment (6-mer frequency, TF over GST control); in the experiment with ELF4, 1.51 fold enrichment (6-mer frequency, TF over GST control); in the experiment with ELK4 it was 1.4 fold enrichment (6-mer frequency, TF over GST control); in the experiment with ETV2, 1.5 fold enrichment (6-mer frequency, TF over GST control). Besides, the binding signal in the experiment with ELF3 was 1.78 fold enrichment (6-mer frequency, TF over GST control); with ETV1, 1.73 fold enrichment (6-mer frequency, TF over GST control).
Consider CTATGT, for which the binding signal with FEV was 1.09 fold enrichment (6-mer frequency, TF over GST control); in the experiment with ETV5, 1.01 fold enrichment (6-mer frequency, TF over GST control); with SPIC, 1.01 fold enrichment (6-mer frequency, TF over GST control); with ELF4, 1.18 fold enrichment (6-mer frequency, TF over GST control); in the experiment with ELK4, 1.15 fold enrichment (6-mer frequency, TF over GST control); in the experiment with ETV2 it was 1.14 fold enrichment (6-mer frequency, TF over GST control). Further, the binding signal with ELF3 is 1.23 fold enrichment (6-mer frequency, TF over GST control); in the experiment with ETV1, 1 fold enrichment (6-mer frequency, TF over GST control).
On to CATTCA, for which the binding signal in the experiment with FEV was 1.01 fold enrichment (6-mer frequency, TF over GST control); with ETV5, 1.12 fold enrichment (6-mer frequency, TF over GST control); with SPIC it was 1.01 fold enrichment (6-mer frequency, TF over GST control); in the experiment with ELF4 it was 1.11 fold enrichment (6-mer frequency, TF over GST control); with ELK4, 1.09 fold enrichment (6-mer frequency, TF over GST control); with ETV2, 1.03 fold enrichment (6-mer frequency, TF over GST control). The binding signal with ELF3 is 1.06 fold enrichment (6-mer frequency, TF over GST control); with ETV1, 1.15 fold enrichment (6-mer frequency, TF over GST control).
On to CAAACC, for which the binding signal was 1.18 fold enrichment (6-mer frequency, TF over GST control) in the experiment with FEV; 1.05 fold enrichment (6-mer frequency, TF over GST control) with ETV5; 1.06 fold enrichment (6-mer frequency, TF over GST control) with SPIC; 1.2 fold enrichment (6-mer frequency, TF over GST control) in the experiment with ELF4; 1.05 fold enrichment (6-mer frequency, TF over GST control) in the experiment with ELK4; 1.12 fold enrichment (6-mer frequency, TF over GST control) with ETV2. Moreover, the binding signal with ELF3 is 1.15 fold enrichment (6-mer frequency, TF over GST control); with ETV1, 1.18 fold enrichment (6-mer frequency, TF over GST control).
